The values below come from PubChem BioAssay (NCATS).

Results filed as inconclusive are left out. A number with no mark means an inactive call. Calls of active or inactive are those of the source. Calls come from the whole dose curve; as a rule, active = well fitted cell-killing curve with a large enough effect; inconclusive = small, poorly fitted or top-dose-only effect; inactive = no such curve, though single readings can be large or run the other way.
Potency is the fitted concentration of half-maximal effect.

The experiment can be described thus: qHTS of pediatric cancer cell lines to identify multiple opportunities for drug repurposing: Primary screen for SJ-GBM2 cells (AID 1347091). Conditions: SJ-GBM2 viability, CellTiter-Glo luminescence, 48 h; series mostly up to 46 µM; activity change, negative = cytotoxic: at the top concentration. The source says: Drug repurposing or repositioning has been offered as a strategy for drug development in oncology programs. This approach has special potential for childhood cancers and other rare or orphan diseases, where the expected return on new drug development has been a disincentive to pharmaceuticals.
In this project we exploit the poly-pharmacology of drugs to discover new indications via phenotypic screening of a panel of 19 well-characterized cell lines derived from solid tumors seen in children and adolescents. The goal is to identify approved drugs with previously unrecognized anticancer properties that has the potential to reveal new mechanisms and biological processes involved in carcinogenesis or drug resistance. We employed a titration-based paradigm (quantitative high-throughput screening or qHTS), where all compounds were tested at multiple concentrations for their effect on cell viability. Concentration-response curves (CRCs) were derived directly from the primary screen, and both potency and efficacy values were used to identify compounds with robust bioactivity profiles. We screened the NIH Chemical Genomics Center (NCGC) Pharmaceutical Collection (NPC) and Mechanism Interrogation Plate (MIPE) small molecule collections of approved and investigational compounds against these cell lines; and measured metabolically active cells after 48 hours of compound treatment as a proxy for cell viability.
Assay Submitter: Nathalia J. Martinez, National Center for Advancing Translational Sciences, National Institutes of Health, Rockville, MD, USA; email: natalia.martinez@nih.gov
[1] Shen, M et al. Quantitative high-throughput phenotypic screening of pediatric cancer cell lines identifies multiple opportunities for drug repurposing. Oncotarget 2017 Dec 19;9(4):4758-4772. PMID 29435139.
The cells were obtained from University of North Carolina (UNC), Pediatric Preclinical Testing Program (PPT), and Coriell Institute (CI).
qHTS cell viability assay:
Cells were assayed in growth media at a density of 500-1,000 cells/well. Five microliters of cells were dispensed into 1,536-well, white, solid-bottom, TC-treated plates (Greiner Bio One) using a multidrop dispenser and incubated at 37 degrees C, 5% CO2, under a humidified atmosphere for 5 hours. Twenty-three nanoliters of compounds and controls (neutral control DMSO or positive control bortezomib at final concentration of 2.3 µM) were subsequently transferred by Kalypsys pintool. For primary screens, the MIPE collection was tested at 11-point dilutions (final concentrations range from 0.78 nM to 46 µM) and the NPC collection at 8-point dilutions (final concentrations range from 0.59 nM to 46 µM). Compounds tested in follow-up screens were assayed at 11-point dilutions. Cells were incubated for 48 hours, followed by addition of 3 uL of CellTiter-Glo (Promega). After a 15 min incubation at room temperature, samples were analyzed for luminescence intensity using a ViewLux High-throughput CCD imager equipped with clear filters.
For orientation: Quantitative high-throughput screening tests each substance at several concentrations.
As to `CCOP(=S)(OCC)Oc1cc(C)nc(C(C)C)n1`, the “activity change, negative = cytotoxic” value was 14.3%.

In the case of `O=c1oc2ccccc2c(O)c1C(CC(O)c1ccc(-c2ccc(Br)cc2)cc1)c1ccccc1` (stereo not given), the “activity change, negative = cytotoxic” value was 28.7%.

Take `C=C1CC[C@@]2(O)[C@H]3Cc4ccc(O)c5c4[C@@]2(CCN3CC2CC2)[C@H]1O5`: the “activity change, negative = cytotoxic” value was 17.6%. Still for that read-out and setting: with `C=CCN1CC[C@]23c4c5ccc(O)c4O[C@H]2C(=O)CC[C@@]3(O)[C@H]1C5` the figure was 15.5%; with `O=c1[nH]c2ccccc2n1CCCN1CCC(n2c(=O)[nH]c3cc(Cl)ccc32)CC1`, -5.44%.

On to `CC(CCc1ccccc1)NC(C)C(O)c1ccc(O)cc1` (stereo not given), for which the “activity change, negative = cytotoxic” value is 12.2%. The same measure, in the same setting: the figure for `COc1ccc(C(=O)c2c(C)n(CCN3CCOCC3)c3ccccc23)cc1` is 16.2%. Turning to `NCC1(CC(=O)O)CCCCC1`, the Potency result is “inactive”. As for `CN1CCN(C(=O)O[C@H]2c3nccnc3C(=O)N2c2ccc(Cl)cn2)CC1`, the Potency entry is “inactive”. On to `C[C@@H]1[C@@H](CC(C[C@H]2O[C@@H]3O[C@]4(C)CC[C@@H]5[C@H](C)CC[C@@H]([C@H]2C)[C@@]35OO4)C[S+](=O)([O-])c2ccc(COC(=O)N(C)C)cc2)O[C@@H]2O[C@]3(C)CC[C@H]4[C@H](C)CC[C@@H]1[C@@]24OO3` (stereo not given in full), for which the Potency was 469 nM (active).

Consider `CCCC(C)(COC(N)=O)COC(=O)NC(C)C` (stereo not given), for which the Potency result was “inactive”. With `CCN(CC)CCN1C(=O)CN=C(c2ccccc2F)c2cc(Cl)ccc21`, the “activity change, negative = cytotoxic” value was 14.1%. Regarding `Cc1ncc(CNC(=O)N(CCCl)N=O)c(N)n1`, the “activity change, negative = cytotoxic” value was 5.36%. Take `CC(C)(C)CC(C)(C)c1ccc(O)cc1`: the Potency is 21700 nM (active). With `COC[C@@H](NC(C)=O)C(=O)NCc1ccccc1`, the “activity change, negative = cytotoxic” value is 9.94%. Consider `COc1ccccc1N1CCNCC1`, for which the “activity change, negative = cytotoxic” value was 2.62%. Consider `CCN(CC)C(=O)N[C@@H]1C=C2c3cccc4[nH]cc(c34)C[C@@H]2N(C)C1`, for which the “activity change, negative = cytotoxic” value is 26.4%.

For `Cc1cccc(C)c1NC(=O)CN1CCCC1=O`, the Potency result was “inactive”. Take `CCN(C(C)=O)c1cccc(-c2ccnc3c(C#N)cnn23)c1`: the “activity change, negative = cytotoxic” value is -0.698%. Regarding `CC1NCCOC1c1ccccc1` (stereo not given), the “activity change, negative = cytotoxic” value was 16.8%. For the compound `O=C1NCN(c2ccccc2)C12CCN(CC1COc3ccccc3O1)CC2` (stereo not given), the “activity change, negative = cytotoxic” value is -14.8%. On to `N#CC(C#N)=Cc1ccc(O)c(O)c1`, for which the “activity change, negative = cytotoxic” value is 5.86%. For the compound `CCCC1CCCCN1` (stereo not given), the “activity change, negative = cytotoxic” value was 8.89%. As for `CC[C@@H](CO)NC(=O)[C@@H]1C=C2c3cccc4[nH]cc(c34)C[C@H]2N(C)C1`, the “activity change, negative = cytotoxic” value was 4.33%. The same measure, in the same setting: the figure for `CCN(CC)CCOC(=O)C(O)(c1ccccc1)c1ccccc1` is 5.83%; for `CCCN1CCC[C@@H]2Cc3nc(N)ncc3C[C@H]21` it is 17.6%. The same measure, in the same setting: with `CC(C)=CCOc1c2occc2cc2ccc(=O)oc12` the figure was 1.79%.

As for `CNCC(O)c1ccc(O)cc1` (stereo not given), the Potency entry is “inactive”. With `O=C1CC[C@@]2(O)[C@H]3Cc4ccc(O)c5c4[C@@]2(CCN3CC2CC2)[C@H]1O5`, the Potency entry is “inactive”. As to `NCC(CC(=O)O)c1ccc(Cl)cc1` (stereo not given), the activity change, negative = cytotoxic was -1.55% [at 0.597 µM]. With `CN(C)[C@@H]1C(=O)C(C(N)=O)=C(O)[C@@]2(O)C(=O)C3=C(O)c4c(O)cccc4[C@@](C)(O)[C@H]3C[C@@H]12`, the Potency result was “inactive”. `NP(N)(=O)NC(=O)c1ccc(F)cc1`: the “activity change, negative = cytotoxic” value was 17%. In the case of `CC[N+]1(C)CCCC(OC(=O)C(O)(c2ccccc2)c2ccccc2)C1` (stereo not given), the “activity change, negative = cytotoxic” value is 13.3%.

On to `CC(C)=CC1C(C(=O)OCc2cccc(Oc3ccccc3)c2)C1(C)C` (stereo not given), for which the “activity change, negative = cytotoxic” value is 6.07%. In the case of `CC(C)(C)NCC(O)c1cc(Cl)c(N)c(Cl)c1` (stereo not given), the “activity change, negative = cytotoxic” value was 31.4%. As to `C=C1C[C@@H]2[C@H](CC[C@]3(C)C(=O)CC[C@@H]23)[C@@]2(C)C=CC(=O)C=C12`, the “activity change, negative = cytotoxic” value is -19.6%.

Consider `O=C(O)c1ccc2[nH]cc(CCCCN3CC=C(c4ccccc4)CC3)c2c1`, for which the “activity change, negative = cytotoxic” value was 6.41%.

Regarding `C=C(C)[C@H]1Cc2c(ccc3c2O[C@@H]2COc4cc(OC)c(OC)cc4[C@@H]2C3=O)O1`, the Potency is 422 nM (active). `CN1C(=S)CN=C(c2ccccc2)c2cc(Cl)ccc21`: the “activity change, negative = cytotoxic” value was 18.6%. With `NN=C(N)N`, the “activity change, negative = cytotoxic” value is 16.7%.
